According to PubChem BioAssay AID651813 (National Center for Advancing Translational Sciences (NCATS), 2012):
Among all 2,100 compounds or so, about 1,100 (52%) were called active. Another 27% or so got no clear call; they are omitted. The set was probably picked from earlier hits. The list shows a part of the results. Values without a mark were called inactive. Calls come from the whole dose curve; as a rule, active = well fitted inhibition curve with a large enough effect; inconclusive = small, poorly fitted or top-dose-only effect; inactive = no such curve, though single readings can be large or run the other way.

Molecular target: DNA dC->dU-editing enzyme APOBEC-3G (Homo sapiens) (UniProt Q9HC16)
Experiment: qHTS for inhibitors of Vif-A3G interactions: Cherry picks counterscreen;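 note: hits raise yellow fluorescence by blocking Vif-driven A3G-eYFP degradation; nearly all actives have a fitted effect of over 70% in size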;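 for max response: max response given as percent of control signal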
Conditions: HeLa A3G-eYFP + Vif (tagged APOBEC3G with the HIV-1 protein that degrades it), eYFP fluorescence, 24 h
Summary of the method: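 HeLa cells stably expressing A3G-eYFP and Vif were treated for 24 h at 37 deg C with compounds at several concentrations; yellow fluorescence (Ex 488 nm, Em 500-530 nm) read by Acumen Explorer, MG132 as positive control.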
Potency is the fitted concentration of half-maximal effect.

Sequence of DNA dC->dU-editing enzyme APOBEC-3G (Homo sapiens) (Q9HC16 whole entry, looked up): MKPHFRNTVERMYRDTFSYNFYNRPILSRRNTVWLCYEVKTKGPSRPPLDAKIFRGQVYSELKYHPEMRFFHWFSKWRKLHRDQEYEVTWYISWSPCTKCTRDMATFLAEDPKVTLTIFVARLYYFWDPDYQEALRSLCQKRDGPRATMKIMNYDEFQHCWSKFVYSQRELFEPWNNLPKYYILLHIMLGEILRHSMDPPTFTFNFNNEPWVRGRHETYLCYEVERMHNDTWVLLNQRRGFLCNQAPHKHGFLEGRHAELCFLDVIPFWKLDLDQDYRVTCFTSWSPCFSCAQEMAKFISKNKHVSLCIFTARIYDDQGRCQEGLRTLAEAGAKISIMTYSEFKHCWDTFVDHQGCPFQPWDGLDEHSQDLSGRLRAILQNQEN

| Structure (SMILES) | max response [%] | Potency |
| --- | --- | --- |
| COc1ccc(NC(=O)C2Cc3c(-c4cccc(C(C)=O)c4)ccnc3O2)cc1 (stereo not given) | – | 3.96 µM (active) |
| COc1cc2c(cc1OC)CN(C(=O)c1cc(=O)c3ccccc3o1)CC2 | – | 15.8 µM (active) |
| CNc1ccc(/C=C/c2ccnc3ccccc23)cc1 | – | 16.4 µM (active) |
| CC(=O)Nc1ccc(C2=CC(=O)C[C@H](c3ccc(Cl)cc3)C2)cc1 | – | 18.4 µM (active) |
| O=C(NCc1cccc(C(F)(F)F)c1)c1cccc2c1C(=O)c1ccc(N3CCC(Cc4ccccc4)CC3)cc1S2(=O)=O | – | 23.1 µM (active) |
| C=CCN1C(=O)/C(=C2/Sc3ccc(OC)cc3N2CC)SC1=S | – | 11.6 µM (active) |
| COc1ccc(CN2C(=O)C(C)Nc3ncnc(N4CCc5ccccc5C4)c32)cc1 (stereo not given) | – | 3.53 µM (active) |
| COc1cc(C2Nc3ccc4ncccc4c3C3=C2C(=O)CCC3)ccc1O (stereo not given) | – | 14 µM (active) |
| Cc1nc2c3cc(F)ccc3n(Cc3ccccc3F)c2s1 | – | 14 µM (active) |
| CCOC(=O)Cn1c(=O)c(-c2cc(Br)ccc2N)nc2ccccc21 | – | 8.2 µM (active) |
| COc1ccccc1-c1cc(-c2ccccc2)nc(SC(C(N)=O)c2ccccc2)c1C#N (stereo not given) | -23.2 | – |
| O=C1NC(c2ccccc2Br)=N/C1=C\c1ccco1 | -4.52 | – |
| Cc1cc2nc3c(=O)n(Cc4ccccc4)c(=O)[nH]c3nc2cc1N | – | 6.27 µM (active) |
| COC(=O)Cn1c(C)c(/C=C/c2cc[n+](C)cc2)c2ccccc21 | – | 9.2 µM (active) |
| COc1cc(/C=C2\SC(N)=NC2=O)cc(Br)c1O | – | 17.7 µM (active) |
| Nc1nonc1-c1nc2ccccc2n1CC(=O)Nc1cccc(C(F)(F)F)c1 | – | 18.4 µM (active) |
| NC(=S)N/N=C/c1ccccc1OC(=O)/C=C/c1ccccc1 | 5.74 | – |
| COc1ccc(OC)c(Nc2ncnc3c2cnn3-c2cccc(Cl)c2)c1 | – | 7.31 µM (active) |
| C=CCN1C(=O)/C(=C\C=C2\N(C)c3ccccc3C2(C)C)SC1=S | – | 0.291 µM (active) |
| NN=C1c2ccccc2C(=O)C1C(=O)C(c1ccccc1)c1ccccc1 (stereo not given) | – | 15.8 µM (active) |
| CCC(=O)Nc1nonc1-c1nc2ccccc2n1Cc1ccccc1 | – | 14 µM (active) |
| CCCn1nc(C(=O)N2CC(=O)Nc3ccccc32)c2ccccc2c1=O | – | 7.04 µM (active) |
| COc1ccccc1-c1cc(C(=O)NN)[nH]n1 | 14.5 | – |
| Cc1ccc(C(=O)O)cc1Nc1nc2ccccc2n2nnnc12 | -28 | – |

| Structure (SMILES) | max response [%] | Potency |
| --- | --- | --- |
| O=C(O)c1ccc(-c2ccc(/C=N/Nc3ccc([N+](=O)[O-])cc3)o2)cc1 | – | 15.8 µM (active) |
| Nc1c(C(=O)N/N=C/c2ccccc2Cl)oc2nc(-c3ccccc3)cc(-c3ccco3)c12 | – | 2.91 µM (active) |
| CCCN1C(=O)C(Cc2nc3ccccc3c(=O)n2CC)c2cc(Br)ccc21 (stereo not given) | 11.6 | – |
| CC1(C(=O)NCc2ccc(F)c(F)c2)Cc2c(-c3cccc(C(N)=O)c3)ccnc2O1 (stereo not given) | – | 17.7 µM (active) |
| N#C/C(=C\c1cccc(O)c1)c1nc2ccccc2o1 | – | 7.04 µM (active) |
| Cc1csc(NC(=O)CCC(=O)N(CC(=O)NC2CCCC2)Cc2ccccc2)n1 | -14.8 | – |
| N#C/C(=C\c1ccc(N2CCOCC2)o1)C(=O)NC1CCCCC1 | – | 17.7 µM (active) |
| O=C(Nc1ccccc1-c1nc2ccccc2[nH]1)c1ccc(N2C(=O)CCC2=O)cc1 | – | 18.4 µM (active) |
| CCOC(=O)c1[nH]c(C)c(C(=O)Nc2ccccc2C)c1C | – | 6.27 µM (active) |
| CCc1sc(-c2cc3ccc(O)cc3oc2=O)nc1-c1ccc(C)cc1 | – | 2.59 µM (active) |
| CC1CCCCC1NC(=O)/C(C#N)=C/C=C/c1ccccc1[N+](=O)[O-] (stereo not given) | – | 14 µM (active) |
| O=C(NCc1ccco1)c1cccc2c1C(=O)c1ccc(N3CCC(Cc4ccccc4)CC3)cc1S2(=O)=O | – | 23.1 µM (active) |
| N#CC1=C(S)N(c2ccc(F)cc2)C2(CCCCC2)NC1=O | 4.28 | – |
| CCN(CC)c1ccc(/C=C2\C(=N)N3N=C(CC(=O)N4CCOCC4)SC3=NC2=O)cc1 | – | 1.58 µM (active) |
| COCCNC(=S)NN=C1CCCCCC1 | 0.0981 | – |
| COc1cccc(C(=O)Nc2sc3c(c2C#N)CCN(C(C)=O)C3)c1 | – | 3.96 µM (active) |
| Cc1ccccc1N1C(=O)c2cccc3c(N(C)CCO)ccc(c23)C1=O | – | 4.61 µM (active) |
| COc1ccccc1N=C(C)C1=C(O)CC(c2ccccc2)CC1=O (stereo not given) | – | 0.559 µM (active) |
| CCCOc1ccc2cc(C(=O)NCc3ccccc3)c(=O)oc2c1 | -5.24 | – |
| COc1ccc(/C=C2\CN(Cc3ccccc3)C/C(=C\c3ccc(OC)c(O)c3)C2=O)cc1O | – | 6.27 µM (active) |
| CCn1ncc(/C=N\NC(=O)c2csc3ccccc23)c1C | – | 5.59 µM (active) |
| CCOc1cc(C)nc(NCc2ccccc2)n1 | -21.7 | – |
| C=CCSc1nnc(C)c(/C=C/Nc2ccc(Cl)cc2)n1 | – | 20.6 µM (active) |
| Cc1cccc(/C=C/C(=O)c2ccc([N+](=O)[O-])o2)c1 | -131 | – |

| Structure (SMILES) | max response [%] | Potency |
| --- | --- | --- |
| Cc1ccc(-n2nc3c(SCCN4CCOCC4)nnc(C)c3c2C)cc1 | -27.8 | – |
| Cc1sc(NC(=O)c2sc3nc4c(C)cccc4cc3c2N)c(C#N)c1C | – | 17.7 µM (active) |
| Cc1ccc(S(=O)(=O)C(C#N)c2nc3ccccc3nc2N2CCCC2)cc1 (stereo not given) | – | 16.4 µM (active) |
| Cc1ccc(C)c(NC(=O)N2CC=C(c3c[nH]c4ccccc34)CC2)c1 | – | 16.4 µM (active) |
| CCc1ccc2nc(N(CCCN(C)C)C(=O)c3ccc(S(=O)(=O)N(C)C4CCCCC4)cc3)sc2c1 | 5.65 | – |
| CCc1ccc(NC(=O)c2sc3nc(C)c(C(=O)Nc4ccc(C)cc4C)c(-c4ccco4)c3c2N)cc1 | – | 23.1 µM (active) |
| CS(=O)(=O)N(CC(=O)N1CCN(Cc2ccccc2)CC1)c1ccccc1F | -9.78 | – |
| COc1cc(C(=O)c2ccc3c(c2)OCO3)cc(OC)c1OC | – | 5.59 µM (active) |
| Cc1ccc(/C=N/NC(=O)C2COc3ccccc3O2)s1 (stereo not given) | – | 7.9 µM (active) |
| O=C(Cn1nc2c(cc1=O)CCCC2)NCc1ccc(Cl)cc1 | – | 13 µM (active) |
| CCC(=O)Nc1ccccc1-c1nc2ccccc2n(C(C)C(=O)Nc2ccc(OC)cc2)c1=O (stereo not given) | – | 8.2 µM (active) |
| CCc1ccc(C(=O)NC(=S)Nc2ccc(N3CCOCC3)cc2)cc1 | 0.165 | – |
| Cc1ccc(NC(=S)Nc2ccccn2)c(C)c1 | -5.64 | – |
| O=C1/C(=C/c2ccc(N3CCCC3)cc2)NC(=S)N1C1CC1 | – | 7.31 µM (active) |
| Oc1sc(C=Nc2ccccc2)c2ccccc12 | – | 18.4 µM (active) |
| O=C(NCc1cc(C(F)(F)F)ccc1Cl)c1cccc2c1C(=O)c1ccc(N3CCC(Cc4ccccc4)CC3)cc1S2(=O)=O | – | 14 µM (active) |
| CCN1/C(=C/c2cccc[n+]2C)Sc2ccc(OC)cc21 | – | 20.6 µM (active) |
| COC(=O)c1c(N2C(=O)[C@H]3[C@@H](C2=O)[C@]2(C(=O)Nc4c(C)cccc42)N2CCC[C@@H]32)sc(C)c1C | – | 6.27 µM (active) |
| Cc1nc2c3cc(F)ccc3n(Cc3ccccc3)c2s1 | – | 7.04 µM (active) |
| O=C(COc1ccc(C(=O)c2ccccc2)cc1)NCc1ccc(F)cc1 | – | 2.5 µM (active) |
| Cc1nnc(NC(=O)CSc2nc(C(C)C)nc3ccccc23)s1 | – | 6.27 µM (active) |
| CCN(CC)c1ccc2cc(-c3nc(-c4ccccc4)no3)c(=O)oc2c1 | – | 2.06 µM (active) |
| CCCN(CCC)c1ccc(/C=C/c2ccnc3ccccc23)cc1 | – | 14.6 µM (active) |
| N#C/C(=C/c1ccc(N2CCCCC2)o1)c1cccc(F)c1 | – | 5.17 µM (active) |

| Structure (SMILES) | max response [%] | Potency |
| --- | --- | --- |
| CCCC1=[N+](CC(=O)c2ccc(Br)cc2)CCn2cccc21 | -25.2 | – |
| Cc1ccc(Cc2c(C3CCCCC3)nc3ccc(C)cn23)cc1 | 27.2 | – |
| COc1ccc2nc(SCC(C)=O)c(C#N)cc2c1 | – | 3.66 µM (active) |
| O=C1c2cccc3c(N4CCCCC4)ccc(c23)C(=O)N1CCO | – | 14 µM (active) |
| COc1ccc(NC(=O)C2Cc3c(-c4cccc(NC(C)=O)c4)ccnc3O2)cn1 (stereo not given) | – | 14 µM (active) |
| Cc1cccc(N2CCN(C(=O)c3cccc(N4CCCC4=O)c3)C(C)C2)c1 (stereo not given) | – | 14 µM (active) |
| CC(=O)/C(=C\N(C)C)Sc1ccc(Cl)cc1 | 12 | – |
| CCCCCn1c(=O)[nH]c2cc(C(=O)Nc3cc(OC)cc(OC)c3)ccc2c1=O | -23.9 | – |
| COc1cccc(C2=CC(c3cccs3)n3nnnc3N2)c1 (stereo not given) | – | 2.8 µM (active) |
| N#CC1=C(N)Oc2ccc3ccccc3c2C1c1cccnc1 (stereo not given) | – | 6.27 µM (active) |
| COc1ccc(C)cc1NCc1cc(=O)oc2cc(-c3ccccc3)c(O)cc12 | -4.57 | – |
| O=C1N/C(=C\c2ccccc2)c2ccccc21 | – | 0.994 µM (active) |
| CN(C)c1ccc(/C=C/c2cnnc3ccccc23)cc1 | – | 20.6 µM (active) |
| COc1ccc(N2CC(C(=O)N/N=C/c3ccc(C)cc3)CC2=O)cc1 (stereo not given) | – | 7.04 µM (active) |
| CCN(CC)c1ccc(/C=C/c2ccnc3ccccc23)cc1 | – | 14.6 µM (active) |
| CN1C(=O)/C(=C\c2ccc(N(C)C)cc2)OC1=S | – | 2.8 µM (active) |
| O=[N+]([O-])c1ccccc1SNc1ccccc1 | -7.81 | – |
| CCS(=O)(=O)N1N=C(c2ccc(C)cc2)CC1c1cc2ccc(OC)cc2nc1Cl (stereo not given) | -6.38 | – |
| COc1cc(OC)c(C2Nc3cccc4cccc(c34)N2)c(OC)c1 | 3.06 | – |
| CC[n+]1c(/C=C/Nc2ccccc2)oc2ccc(OC)cc21 | – | 14.6 µM (active) |
| O=C1c2cccc3c([N+](=O)[O-])ccc(c23)C(=O)N1c1ccccn1 | 54.4 | – |
| O=C(N/N=C/c1ccc2c(c1)OCO2)c1cc(-c2ccco2)nc2ccccc12 | – | 9.94 µM (active) |
| Cc1ccc(-c2nc(C=Nc3ccc(O)cc3)c(O)o2)cc1 | -18.6 | – |
